Test results published in PubChem BioAssay (NCATS).
Records with an inconclusive call do not appear. Unless noted, calls follow the shape of the dose curve; as a rule, active = well fitted activation curve with a large enough effect; inconclusive = small, poorly fitted or top-dose-only effect; inactive = flat fitted curve, though single readings scatter.

experiment: qHTS Assay for Identification of Small Molecule Agonists for Hypoxia Response Element Signaling Pathway (AID 914; active = well fitted activation curve with a large enough effect in the signal ratio, with a control signal flat, not every such curve was filed as active; the % refers to the signal ratio); settings: ME-180 (cervical carcinoma) HRE-bla reporter, beta-lactamase ratio, CoCl2, 17 h; stronger effect = higher value
Summary of the method: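 HRE-bla ME-180 assay for agonist-like enhancement of an EC50 CoCl2 stimulus: 17 h at 37 degrees Celsius, CCF4 for 2.5 h, ratiometric 460/530 nm signal converted to %Activity and fitted to AC50.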
Also: % of control where 0% means no effect.

activation, inactive:
C[C@@H]1/C=C\CC(=O)OC[C@H](C)C(=O)N[C@@H](C)C(=O)OC1 0.738%, C[C@H]1COC(=O)[C@H]2CCCN2C(=O)[C@@H](C)COC(=O)[C@H](Cc2ccccc2)NC1=O -0.107%, Cc1ccc(S(=O)(=O)N[C@H]2COC(=O)C/C=C\[C@@H](C)[C@H](NS(=O)(=O)c3ccc(C)cc3)COC(=O)[C@H](C)NC(=O)C/C=C\[C@H]2C)cc1 3.42%, COC(=O)[C@H](Cc1ccccc1)NC(=O)[C@@H](C)CO 5.86%, CCOC(=O)CCN1C(=O)[C@H]2[C@@H]3[C@H](O)[C@H](O)CC(=O)[C@H]3CC[C@H]2C1=O 2.87%, COC(=O)C/C=C\[C@@H](C)[C@@H](/C=N\O[C@@H](C)CN1CCCc2nc(C)c(C)cc21)NS(=O)(=O)c1ccc(C)cc1 4.52%

experiment: Confirmation and Secondary Assay for Modulators of Hemoglobin Beta Chain Splicing at IVS2 705 locus (AID 930); settings: HeLa EGFP-705 splicing reporter, GFP fluorescence, 48 h; series mostly up to 46.1 µM; activation: at the top concentration;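 also: HeLa cells stably expressing the EGFP-705 splicing reporter; GFP fluorescence per well restored by corrected splicing of the IVS2-705 intron in EGFP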
Summary of the method: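 HeLa IVS2-705 EGFP reporter cells, 500/well, compound 2 d at 37C; correct splicing yields fluorescent EGFP. Control: 500 nM antisense PNA. Read-out: total peak GFP intensity.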

activation, inactive:
COC(=O)C1C(O)CC[C@H]2CN3CCc4c([nH]c5ccccc45)C3C[C@H]12 (some centres not stated) 2.03% [at 38.3 µM], CC(C)CC1C(=O)N2CCCC2C2(O)O[C@@](NC(=O)C3C=C4c5cccc6[nH]c(Br)c(c56)CC4N(C)C3)(C(C)C)C(=O)N12 (some centres not stated) 1.45%, CC1CC[C@@]2(C(=O)O)CC[C@]3(C)C(=CCC4[C@@]5(C)CCC(O)C(C)(C)C5CC[C@@]43C)C2C1C (some centres not stated) -0.895% [at 38.3 µM], CC(=O)[C@]1(O)CCC2C3CC(C)C4=CC(=O)C=CC4(C)[C@@]3(F)C(O)C[C@]21C (some centres not stated) 4.32%, Nc1ncn(C2OC(CO)C(O)C2O)c(=O)n1 (configuration not stated) 0.194%, COc1cc2c(c(OC)c1OC)-c1ccc(OC)c(=O)cc1C(NC(C)=O)CC2 (configuration not stated) 0.24%, C=C1c2c(Cl)ccc(O)c2C(O)=C2C(=O)[C@]3(O)C(O)=C(C(N)=O)C(=O)C(N(C)C)C3C(O)C12 (some centres not stated) 1.35%, CC(CCC(=O)O)C1CCC2C3CC[C@H]4CC(O)CC[C@@]4(C)C3CC[C@@]12C (some centres not stated) 2.98%, CC(=O)N1CCN(c2ccc(OCC3CO[C@@](Cn4ccnc4)(c4ccc(Cl)cc4Cl)O3)cc2)CC1 (some centres not stated) -0.512%, CN1C[C@H](C(=O)N[C@@]2(C)O[C@@]3(O)C4CCCN4C(=O)C(Cc4ccccc4)N3C2=O)C[C@H]2c3cccc4[nH]cc(c34)C[C@H]21 (some centres not stated) 0.876%, COc1cc2c(cc1OC)C1C(=O)c3c(O)cc4c(c3OC1CO2)C=CC(C)(C)O4 (configuration not stated) -0.0883%
